Experimental data: the supplement of paper PMC6555819

Tests used:
Experiment in all cases: PBM binding z-score (relative to random genomic background probes); higher = stronger binding; sequences stand for … in GC…GCGATTGACAGCGTAGAATGAAGG
[1] = tested on: FXR:RXRa (NR concentration 270 nM, RXRa partner concentration 90 nM)
Procedure, shortened: (§1)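 Custom Agilent 4×180K protein-binding microarrays carried double-stranded probes. Their 34-nt variable regions held direct-repeat seeds, single-nucleotide variants, half-site ablations and random human genomic background sequences. Arrays were incubated 1 h with ligand-free nuclear receptor dimers in PBS pH 7.4, 2% milk, 0.02% Triton X-100, 1 mM DTT, 0.2 mg/mL BSA and 0.4 mg/ml salmon testes DNA. Antibodies against each partner (one per run) detected binding, and scanned fluorescence was regression-normalized. Binding z-scores use random background probes as reference.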

[2] = tested on: LXRa:RXRa (NR concentration 270 nM, RXRa partner concentration 90 nM)
Procedure, shortened: as §1

[3] = tested on: LXRa homodimer (NR concentration 270 nM)
Procedure, shortened: as §1

[4] = tested on: LXRb:RXRa (NR concentration 270 nM, RXRa partner concentration 90 nM)
Procedure, shortened: as §1

[5] = tested on: LXRb homodimer (NR concentration 270 nM)
Procedure, shortened: as §1

[6] = tested on: PPARa:RXRa (NR concentration 270 nM, RXRa partner concentration 90 nM)
Procedure, shortened: as §1

[7] = tested on: PPARg:RXRa (NR concentration 180 nM, RXRa partner concentration 90 nM)
Procedure, shortened: as §1

[8] = tested on: PPARg:RXRa 270nM:90nM, anti-RXR (NR concentration 270 nM, RXRa partner concentration 90 nM)
Procedure, shortened: as §1

[9] = tested on: PPARg:RXRa 30nM:10nM, anti-RXR (NR concentration 30 nM, RXRa partner concentration 10 nM)
Procedure, shortened: as §1

[10] = tested on: PPARg:RXRa 90nM:30nM, anti-RXR (NR concentration 90 nM, RXRa partner concentration 30 nM)
Procedure, shortened: as §1

[11] = tested on: PPARg:RXRa DBDmut IVT, anti-RXR (DBD mutation: RXRa K156A/R161A, NR concentration 270 nM, RXRa partner concentration 90 nM)
Procedure, shortened: as §1

[12] = tested on: PPARg:RXRa IVT, anti-PPARg (NR concentration 270 nM, RXRa partner concentration 90 nM)
Procedure, shortened: as §1

[13] = tested on: PPARg DBDmut:RXRa IVT, anti-PPARg (DBD mutation: PPARg1 K132A/R137A, NR concentration 270 nM, RXRa partner concentration 90 nM)
Procedure, shortened: as §1

[14] = tested on: PPARg DBDmut IVT, anti-PPARg (DBD mutation: PPARg1 K132A/R137A, NR concentration 270 nM)
Procedure, shortened: as §1

[15] = tested on: PPARg homodimer (NR concentration 180 nM)
Procedure, shortened: as §1

[16] = tested on: PXR:RXRa (NR concentration 270 nM, RXRa partner concentration 90 nM)
Procedure, shortened: as §1

[17] = tested on: PXR homodimer (NR concentration 270 nM)
Procedure, shortened: as §1

[18] = tested on: RARa:RXR (NR concentration 270 nM, RXRa partner concentration 90 nM)
Procedure, shortened: as §1

[19] = tested on: RARa homodimer (NR concentration 270 nM)
Procedure, shortened: as §1

[20] = tested on: RARb:RXRa (NR concentration 270 nM, RXRa partner concentration 90 nM)
Procedure, shortened: as §1

Sequence | PBM binding z-score [1] | PBM binding z-score [2] | PBM binding z-score [3] | PBM binding z-score [4] | PBM binding z-score [5] | PBM binding z-score [6] | PBM binding z-score [7] | PBM binding z-score [8] | PBM binding z-score [9] | PBM binding z-score [10] | PBM binding z-score [11] | PBM binding z-score [12] | PBM binding z-score [13] | PBM binding z-score [14] | PBM binding z-score [15] | PBM binding z-score [16] | PBM binding z-score [17] | PBM binding z-score [18] | PBM binding z-score [19] | PBM binding z-score [20]
CCGAGTAGGCTATGGGGCATTCAGGCAACGGTGA | -0.882 | -1.01 | -0.67 | -0.799 | -1.07 | 0.341 | 1.43 | 2.92 | 0.549 | 2.35 | 0.771 | 0.867 | -0.695 | -1.15 | -0.376 | -0.862 | -0.647 | -0.583 | -0.463 | -0.102
TCTTGTAGATCAATAGAGGTTAAGCAAGTGCGCT | 0.958 | 2.62 | 0.281 | 1.34 | -0.1 | 2.08 | 0.0342 | 1.71 | 2.75 | 2.4 | 1.66 | 1.19 | 0.792 | -0.371 | 0.43 | 3.72 | 0.269 | 1.89 | 0.018 | 0.837
CCTTACGGGTCACGAGGTGATAGCACGACGAGCG | 6.73 | 4.27 | -0.242 | 3.42 | -0.279 | 5.82 | 7.42 | 6.5 | 3.14 | 5.75 | 3.97 | 5.24 | 1.17 | 1.06 | 3.17 | 3.69 | -0.0631 | 5.02 | 0.649 | 4.27
CGTCCAAGGTCACAGGTCAGTGAAGAGATGACGG | 7.44 | 5.62 | 1.31 | 4.1 | 0.374 | 6.12 | 7.73 | 6.93 | 3.6 | 5.82 | 4 | 5.24 | 0.709 | 0.624 | 2.75 | 4.99 | 0.786 | 6.06 | 1.32 | 5.63
ATCGAAAGGTCGAAGGTGAGTAAACCCACCCGAA | 4.69 | 3.83 | 0.284 | 3.05 | 0.315 | 4.88 | 4.96 | 5.19 | 1.91 | 4.14 | 0.0227 | 2.17 | 0.972 | 0.487 | 1.89 | 3.11 | 0.0457 | 4.5 | 0.979 | 3.88
CCTGCTAGGTCATGGTCATCTAATCTACAGTATG | 3.56 | 2.73 | 0.055 | 1.89 | -0.408 | 3.6 | 2.73 | 3.03 | 0.662 | 1.85 | 4.28 | 3.88 | 0.258 | 0.159 | 1.51 | 1.53 | -0.321 | 2.23 | 0.16 | 3.76
TAGCCTAGGTTATTGGGCCAGTATAGTACGCATC | -0.0933 | 0.0825 | -0.331 | 0.173 | -0.786 | 1.61 | 1.5 | 1.51 | -0.136 | 0.762 | 2.14 | 2.87 | -0.637 | 0.0704 | -0.257 | 0.000197 | -0.646 | 0.299 | -1.1 | 0.689
TCTGCTAGGTCAACGATGGTCAGGTAATCTGCTA | 3.43 | 2.96 | 0.163 | 1.53 | -0.249 | 3.19 | 2.74 | 3.06 | 2.01 | 2.65 | 4.42 | 4.19 | 0.0564 | -0.0875 | 0.216 | 1.61 | -0.526 | 2.34 | -0.895 | 3.93
CTCGAAAGGTCGTGCGCAGGTGAGTATACCAAAC | 5.71 | 4.35 | 0.33 | 3.84 | 0.153 | 5.58 | 3.34 | 4.47 | 1.36 | 2.98 | 0.325 | 2.29 | 0.196 | 0.413 | 1.83 | 3.65 | -0.0048 | 4.48 | 0.0809 | 4.19
ATCTCTAGGTAACCAAGTTCAGTGATTGCCGAAC | 0.358 | 0.717 | 0.794 | 0.577 | 0.713 | 1 | 0.254 | 0.803 | 0.204 | 0.579 | 3.9 | 2.88 | 1.17 | 1.33 | 0.823 | 1.96 | 2.46 | 0.708 | 0.307 | 1.18
AGTCAACGTTCAGGACGAGGTAACGTAAAGCACG | -0.0969 | -0.468 | -0.628 | -0.496 | -0.581 | -0.416 | 0.73 | -0.278 | -0.327 | -0.0729 | -0.667 | -0.129 | -0.279 | -0.261 | -0.431 | -0.527 | -0.514 | 0.104 | -0.202 | 0.548
CTGGAAAGGTCGGTTGAGGTGAGTATACGGATAA | 2.81 | 1.32 | 0.136 | 1.12 | -0.219 | 2.57 | 0.576 | 0.975 | -0.182 | 0.424 | -0.117 | 0.957 | -0.556 | 0.0614 | 0.799 | 3.21 | -0.0647 | 2.05 | 0.351 | 2.89
GCGACTGGGGCAAAGAAGGTTACCATAAGGTTGG | 1.24 | 0.788 | -0.0747 | 1.06 | -0.824 | 1.72 | 1.56 | 2.22 | 0.513 | 1.66 | 4.68 | 3.4 | -0.0271 | -0.382 | 0.618 | 1.11 | -0.136 | 1.22 | -0.528 | 1.59
CCTCAAAGTTCAAGGTAACGTAACAGAAAGCAGC | 5.83 | 5.87 | 3.49 | 3.83 | 1.95 | 4.85 | 2.87 | 3.67 | 0.99 | 2.22 | 0.797 | 0.928 | 0.66 | 0.159 | 3.58 | 4.18 | 2.53 | 3.49 | 2.16 | 5.26
AGAACGAGGGCACGCTGTGTTGATAGCAGAGTAG | 0.77 | 0.377 | -0.602 | 0.159 | -1.07 | 1.92 | 2.14 | 1.81 | 0.262 | 1.12 | 4.43 | 3.96 | 0.394 | -0.216 | -0.372 | 0.28 | -0.446 | 0.799 | -0.803 | 2.39
CGTCCAAGGTCAATGCTAGGTCAGTGATAGCATT | 6.64 | 5.38 | 2.71 | 4.07 | 0.685 | 5.03 | 4.12 | 4.4 | 1.74 | 3.05 | 3.49 | 4.23 | 0.259 | 0.244 | 6.16 | 5.12 | 2 | 6.2 | 2.14 | 5.21
TAGCCTGGGTCAGATCGGGCCAGTATACGCTATA | 1.63 | 0.208 | -0.918 | 0.153 | -0.84 | 1.32 | 0.579 | 0.64 | -0.488 | 0.167 | -0.428 | 0.885 | -0.83 | -0.762 | -0.849 | 0.931 | -0.947 | 0.69 | -0.739 | 2.33
TGAATGAGGTTGTAAGATCAGGGAACGTTGCAAA | -0.0998 | -0.208 | -0.429 | -0.35 | 0.0245 | 0.282 | -0.0383 | 0.349 | 0.261 | 0.21 | -0.831 | -0.0172 | 0.744 | -0.354 | -0.324 | -0.125 | -0.318 | 0.203 | -0.183 | 0.0234
CGAACTAGGTCATCCAGGACAGGGAATACATTGA | 4.45 | 2.35 | 0.51 | 1.85 | 0.035 | 4.75 | 7.8 | 6.18 | 3.9 | 5.82 | 7.79 | 8.34 | 3.98 | 2.59 | 1.77 | 1.6 | 0.593 | 2.36 | 0.244 | 3.78
